From PubChem BioAssay come the findings set out here.

Unmarked numbers belong to inactive results. For some assays here: Potency and affinity values are given separately. Calls of active or inactive are those of the source. Unless noted, how the calls were made is not given here.

Assay [1] can be described thus: antimalarial activity against Dd2 strain (AID 2302;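 active means growth inhibition above 50% at the single 2 µM test dose, taken to imply half-maximal potency below 2 µM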;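 further: 0% = DMSO untreated growth and 100% = chloroquine plus artemisinin killed control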). The conditions noted are these: P. falciparum Dd2 in RBCs, LDH growth readout, 72 h; at 2 µM; active compounds read high.
Assay [2] is described as follows: HepG2 cytotoxicity, primary screen, cytotoxicity control for P. falciparum antimalarial project, cell-based, ATP luminescence (AID 2303;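 active means inhibition above 50%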;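 further: 0% = DMSO wells and 100% = digitonin-killed cells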). The conditions noted are these: HepG2 viability, 24-48 h, at 10 µM, active compounds read high.
The target in assay [3] is L-lactate dehydrogenase (Plasmodium falciparum (isolate CDC / Honduras)) (UniProt Q27743). Nature of the assay: PfLDH activity inhibition – cell lysate, 3D7 strain, counter-screen for P. falciparum growth inhibition project (AID 2304).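 Further: 0% = vehicle and 100% = reference inhibitor.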 The settings on record: P. falciparum 3D7 crude extract, LDH APAD/NBT absorbance; at 2 µM; active compounds read high. On the technique in general: The purpose of a counterscreen is to sort out artefacts and off-target activity.
Chain of L-lactate dehydrogenase (Plasmodium falciparum (isolate CDC / Honduras)) (Q27743 whole entry, looked up): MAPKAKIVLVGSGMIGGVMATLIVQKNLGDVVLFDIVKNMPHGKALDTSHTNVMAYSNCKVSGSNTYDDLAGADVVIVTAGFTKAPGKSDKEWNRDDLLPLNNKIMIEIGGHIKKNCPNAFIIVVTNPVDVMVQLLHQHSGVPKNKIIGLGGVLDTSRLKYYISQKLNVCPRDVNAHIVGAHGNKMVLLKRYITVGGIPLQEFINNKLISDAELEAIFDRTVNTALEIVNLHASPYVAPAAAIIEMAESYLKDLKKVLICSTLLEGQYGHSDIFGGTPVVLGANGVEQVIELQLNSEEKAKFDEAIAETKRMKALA

A short description of assay [4]: inhibition of 3D7 malaria parasite growth – strain 3D7 (AID 2306).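 Further: 0% = DMSO wells and 100% = chloroquine plus artemisinin control wells.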 The settings on record: P. falciparum 3D7 erythrocytic growth, LDH absorbance, 72 h; at 2 µM; active compounds read high.
Assay [5] addresses Calcium-dependent protein kinase 1 (Plasmodium falciparum (isolate 3D7)) (UniProt P62344). Nature of the assay: PfCDPK1 kinase inhibitors, biochemical, TCAMS library (AID 1159585; cut-off not given, nearly all actives have IC50 up to about 0.98 µM;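 further: inhibitors leave more ATP so luminescence rises with inhibition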). The settings on record: recombinant PfCDPK1, Kinase-Glo ATP depletion luminescence. (In Kinase-Glo more light means more ATP remaining.)
Assay [6] deals with Plasmodium falciparum protein kinase 6 (PK6, PF3D7_1337100) (UniProt Q8IDW1). Nature of the assay: PfPK6 kinase inhibitors, biochemical, TCAMS library (AID 1159586). The settings on record: recombinant PfPK6, Kinase-Glo ATP depletion luminescence.
Chain of Plasmodium falciparum protein kinase 6 (PK6, PF3D7_1337100) (Q8IDW1 1-305): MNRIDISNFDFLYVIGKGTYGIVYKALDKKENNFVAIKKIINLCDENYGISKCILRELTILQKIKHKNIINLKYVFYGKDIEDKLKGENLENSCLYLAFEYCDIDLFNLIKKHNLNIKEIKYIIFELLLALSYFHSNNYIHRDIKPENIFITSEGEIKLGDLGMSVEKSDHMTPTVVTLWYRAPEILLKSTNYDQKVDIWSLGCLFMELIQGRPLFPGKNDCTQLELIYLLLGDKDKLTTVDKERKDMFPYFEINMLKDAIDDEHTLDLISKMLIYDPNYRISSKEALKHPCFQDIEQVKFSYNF
Assay [7] concerns the target Protein kinase 7 (PK7), Plasmodium falciparum 3D7 (PF3D7_0213400) (UniProt Q7YTF7). Description: inhibition of Plasmodium PK7 catalytic activity – biochemical, TCAMS antimalarial set, Kinase-Glo luminescence (AID 1159587). The conditions noted are these: recombinant PfPK7, Kinase-Glo ATP depletion luminescence.
Assay [8] concerns the target Calcium-dependent protein kinase 4 (Plasmodium falciparum (isolate 3D7)) (UniProt Q8IBS5). Description: PfCDPK4 kinase inhibitors, biochemical, TCAMS library (AID 1159588; cut-off not given, nearly all actives have IC50 up to about 0.91 µM). The settings on record: recombinant PfCDPK4, Kinase-Glo ATP depletion luminescence.

Chain of Calcium-dependent protein kinase 4 (Plasmodium falciparum (isolate 3D7)) (Q8IBS5 whole entry, looked up): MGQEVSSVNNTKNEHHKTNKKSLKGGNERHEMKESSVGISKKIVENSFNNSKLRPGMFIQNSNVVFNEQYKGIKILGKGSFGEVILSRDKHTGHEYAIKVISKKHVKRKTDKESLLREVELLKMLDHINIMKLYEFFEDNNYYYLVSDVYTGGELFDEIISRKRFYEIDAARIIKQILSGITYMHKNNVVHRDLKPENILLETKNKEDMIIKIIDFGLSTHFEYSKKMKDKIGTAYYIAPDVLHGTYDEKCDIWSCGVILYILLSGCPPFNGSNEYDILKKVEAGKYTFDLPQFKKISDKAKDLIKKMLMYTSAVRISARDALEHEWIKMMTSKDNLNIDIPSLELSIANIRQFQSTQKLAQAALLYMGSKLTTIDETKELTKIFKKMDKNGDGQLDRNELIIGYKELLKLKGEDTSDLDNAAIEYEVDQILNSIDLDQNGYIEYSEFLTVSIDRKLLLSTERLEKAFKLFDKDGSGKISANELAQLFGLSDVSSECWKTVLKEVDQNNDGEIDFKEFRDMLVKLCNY
Chain of Calcium-dependent protein kinase 1 (Plasmodium falciparum (isolate 3D7)) (P62344 whole entry, looked up): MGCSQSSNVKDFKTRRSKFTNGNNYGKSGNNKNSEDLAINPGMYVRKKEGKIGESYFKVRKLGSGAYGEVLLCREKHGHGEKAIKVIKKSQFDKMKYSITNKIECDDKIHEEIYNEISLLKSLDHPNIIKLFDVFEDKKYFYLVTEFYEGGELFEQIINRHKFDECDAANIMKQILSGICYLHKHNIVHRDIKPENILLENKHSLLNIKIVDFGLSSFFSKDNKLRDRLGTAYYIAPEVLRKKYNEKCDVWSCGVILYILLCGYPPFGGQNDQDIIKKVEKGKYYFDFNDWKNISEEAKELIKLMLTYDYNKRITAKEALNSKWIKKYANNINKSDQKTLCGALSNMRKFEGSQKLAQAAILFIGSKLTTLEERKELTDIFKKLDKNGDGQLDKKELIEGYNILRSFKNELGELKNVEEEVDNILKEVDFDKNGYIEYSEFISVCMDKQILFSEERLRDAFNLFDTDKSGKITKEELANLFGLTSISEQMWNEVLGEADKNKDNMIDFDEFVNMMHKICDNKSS
Chain of Protein kinase 7 (PK7), Plasmodium falciparum 3D7 (PF3D7_0213400) (Q7YTF7 1-343): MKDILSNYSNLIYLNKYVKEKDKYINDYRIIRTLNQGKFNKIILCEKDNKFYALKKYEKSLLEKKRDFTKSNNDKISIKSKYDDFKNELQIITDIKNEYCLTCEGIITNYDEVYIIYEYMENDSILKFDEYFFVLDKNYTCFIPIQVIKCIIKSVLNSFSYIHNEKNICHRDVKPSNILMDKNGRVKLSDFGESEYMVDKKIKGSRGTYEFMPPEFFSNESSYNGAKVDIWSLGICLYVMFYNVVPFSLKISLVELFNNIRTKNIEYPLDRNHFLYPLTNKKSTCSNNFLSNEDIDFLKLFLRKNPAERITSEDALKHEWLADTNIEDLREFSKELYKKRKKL

What is called inhibition is the relative decrease from the control value, in per cent. In the case of `O=C(Nc1cccc(N2CCC(NCCCn3ccnc3)CC2)c1)c1cccc(C(F)(F)F)c1`, the growth inhibition is 2% in assay [1] and 101% (active) in assay [4]. Further, the inhibition is 8% in assay [2] and 3% in assay [3]. For the same compound, the result in assay [5], in assay [6], in assay [7] and in assay [8] was inactive.

For the compound `CC(C)CNCc1ccc(OCc2cccc(COc3ccc(CNCC(C)C)cc3I)c2)c(I)c1`, the growth inhibition in assay [1] is 84% (active); in assay [4], 98% (active). The inhibition in assay [2] was 23%; in assay [3], -4%. Moreover, the outcome in assay [5], in assay [6], in assay [7] and in assay [8] was inactive.

`CC(C)COc1ccc(Cl)cc1Cc1ccc(-c2nc3ccc(C(F)(F)F)cc3[nH]2)o1`: the growth inhibition was 51% (active) in assay [1] and 97% (active) in assay [4]. For the same compound, the results for the inhibition in assay [2] and in assay [3] were 14% and 5%, respectively. The result in assay [5], in assay [6], in assay [7] and in assay [8] was inactive.

Regarding `COc1ccc(CCN(C)CCOc2ccc(NC(=O)c3cc(SC)cc4c(=O)c5ccccc5[nH]c34)cc2)cc1OC`, the results for the growth inhibition in assay [1] and in assay [4] were 44% and 87% (active), respectively. The inhibition is 7% in assay [2] and 0% in assay [3]. Moreover, the result in assay [5], in assay [6], in assay [7] and in assay [8] was inactive.

Turning to `CCC1CCCCN1S(=O)(=O)c1ccc(OC)c(N2CCN(C(=O)C(Cl)(Cl)Cl)CC2)c1` (configuration not stated), the figures for the growth inhibition in assay [1] and in assay [4] were 29% and 89% (active), respectively. Moreover, the inhibition in assay [2] is 9%; in assay [3], 5%. Moreover, the outcome in assay [5], in assay [6], in assay [7] and in assay [8] was inactive.

With `CCOC(=O)COc1cccc(CNc2ccc3nc(N)nc(N)c3c2)c1`, the values for the growth inhibition in assay [1] and in assay [4] were 99% (active) and 100% (active), respectively. Further, the inhibition in assay [2] is 18%; in assay [3], 4%. Besides, the outcome in assay [5], in assay [6], in assay [7] and in assay [8] was inactive.

As for `CN1CCN(Cc2cc3cc(NC(=O)/C=C/c4ccc(Cl)cc4)ccc3s2)CC1`, the growth inhibition in assay [1] was 20%; in assay [4] it was 100% (active). The inhibition in assay [2] was 51% (active); in assay [3], 2%. The result in assay [5], in assay [6], in assay [7] and in assay [8] was inactive.

With `NCCC(=O)Nc1ccc(-c2cnc3[nH]cc(-c4ccc(C(=O)O)cc4)c3c2)cn1`, the values for the growth inhibition in assay [1] and in assay [4] were 67% (active) and 99% (active), respectively. Moreover, the inhibition in assay [2] was -8%; in assay [3], 3%. The outcome in assay [5], in assay [6], in assay [7] and in assay [8] was inactive.

As for `CCCC(C(=O)OCCN(CC)CC)(c1ccc(Cl)cc1)c1ccc(Cl)cc1`, the growth inhibition was 87% (active) in assay [1] and 91% (active) in assay [4]. The inhibition in assay [2] is 7%; in assay [3] it was 2%. For the same compound, the outcome in assay [5], in assay [6], in assay [7] and in assay [8] was inactive.

For `Cn1cnc(CCNC(=O)c2cccc(-c3cccc(-c4nc5ccc(C(F)(F)F)cc5[nH]4)c3)c2)c1`, the results for the growth inhibition in assay [1] and in assay [4] were 45% and 100% (active), respectively. Moreover, the inhibition in assay [2] was 37%; in assay [3] it was 4%. Moreover, the outcome in assay [5], in assay [6], in assay [7] and in assay [8] was inactive.

For `CS(=O)(=O)Nc1cccc(-c2cnc3[nH]cc(-c4ccc(CCC(=O)O)cc4)c3c2)c1`, the figures for the growth inhibition in assay [1] and in assay [4] were 78% (active) and 98% (active), respectively. Also, the results for the inhibition in assay [2] and in assay [3] were 7% and 2%, respectively. Further, the result in assay [5], in assay [6], in assay [7] and in assay [8] was inactive.

`CCN(CC)CCN(CCCc1ccc(-c2ccc(C(F)(F)F)cc2)cc1)C(=O)Cn1c(CCc2cccc(F)c2F)nc(=O)c2c1CCC2`: the results for the growth inhibition in assay [1] and in assay [4] were 27% and 92% (active), respectively. For the same compound, the inhibition in assay [2] is 38%; in assay [3] it was -2%. Further, the outcome in assay [5], in assay [6], in assay [7] and in assay [8] was inactive.

`Cc1ccc2nc3ccccc3c(NCCN3CCN(C)CC3)c2c1`: the growth inhibition was 6% in assay [1] and 101% (active) in assay [4]. For the same compound, the inhibition in assay [2] was 19%; in assay [3], -7%. Besides, the result in assay [5], in assay [6], in assay [7] and in assay [8] was inactive.

As to `N#Cc1ccc(CN2CCC(Oc3ccc(NC(=O)c4cccs4)cc3)CC2)cc1`, the growth inhibition is 82% (active) in assay [1] and 83% (active) in assay [4]. Also, the inhibition was 10% in assay [2] and -3% in assay [3]. Besides, the result in assay [5], in assay [6], in assay [7] and in assay [8] was inactive.

Consider `CC1CN(Cc2ccc(C#N)cc2)CCN1c1ccc(NC(=O)c2cccs2)cc1` (configuration not stated), for which the growth inhibition is 89% (active) in assay [1] and 93% (active) in assay [4]. The inhibition is 8% in assay [2] and 2% in assay [3]. Further, the result in assay [5], in assay [6], in assay [7] and in assay [8] was inactive.

Regarding `COc1cccc(C(C)(C)NC[C@@H](O)[C@H](Cc2ccccc2)NC(=O)c2cc(C3CCCC3)cc(N3CCCCS3(=O)=O)c2F)c1`, the growth inhibition in assay [1] and in assay [4] was 99% (active) each time. Further, the values for the inhibition in assay [2] and in assay [3] were 16% and 7%, respectively. Moreover, the outcome in assay [5], in assay [6], in assay [7] and in assay [8] was inactive.

Regarding `CCCCCN1CCCN(Cc2cccc(NC(=O)c3ccc(-c4ccccc4)cc3)c2)CC1`, the growth inhibition was 15% in assay [1] and 95% (active) in assay [4]. In addition, the inhibition was 23% in assay [2] and 6% in assay [3]. The outcome in assay [5], in assay [6], in assay [7] and in assay [8] was inactive.

Regarding `Cc1cc(C(=O)Nc2ccc3c(c2)CCN3C2CCN(Cc3ccc4nsnc4c3)C2)no1` (configuration not stated), the growth inhibition is 94% (active) in assay [1] and 90% (active) in assay [4]. Further, the inhibition in assay [2] and in assay [3] was -1% each time. The result in assay [5], in assay [6], in assay [7] and in assay [8] was inactive.

Consider `COc1ccc2nccc(N3CCC(CCNCc4ccc5c(n4)NC(=O)CO5)CC3)c2n1`, for which the growth inhibition in assay [1] is 72% (active); in assay [4], 101% (active). In addition, the inhibition in assay [2] is 19%; in assay [3], -7%. Further, the result in assay [5], in assay [6], in assay [7] and in assay [8] was inactive.
